LYPLA1 inh = blocks human lysophospholipase 1, a PME1 counter-screen | recombinant LYPLA1, FP-Rh probe fluorescence polarization | inhibition, % at 5.9 µM | O75608 | 320,000 tested, 0.16% active;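 active = inhibition above the mean of all tested compounds plus 3 SD, set per campaign, cut at about 14% in these data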;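 also: inhibitors block serine hydrolase probe labeling of LYPLA1 so polarization falls; 0% = enzyme with DMSO and 100% = wells lacking LYPLA1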
PME-1 primary = blocks human protein phosphatase methylesterase 1 | Q9Y570 | recombinant PME-1, FP-Rh probe fluorescence polarization | inhibition, % at 5.9 µM | 320,000 tested, 0.53% active;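 active = inhibition above the campaign mean of all compounds plus 3 SD, cut at about 26% in these data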;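 also: competitive labeling of PME-1 active site by serine hydrolase directed probe; 0% = PME-1 with DMSO and 100% = wells lacking PME-1 enzyme; inhibitors block probe labeling so polarization falls and inhibition rises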
GSTO1 counter = GSTO1 inhibition, counter-screen for RBBP9 inhibitors; P78417; recombinant GSTO1, activity-based probe fluorescence polarization; inhibition, % at 5.96 µM; 300,000 tested, 1.1% active; AID 1974;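 active = inhibition above the campaign mean inhibition plus 3 SD, cut at about 35% in these data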;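 also: 0% = GSTO1-1 with DMSO and 100% = wells lacking GSTO1-1 enzyme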
PAD4 inh = inhibitors of human PAD4. recombinant PAD4, RCA probe fluorescence polarization. inhibition, % at 6.36 µM. 330,000 tested, 0.41% active. AID 485272;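 active = percent inhibition above a cutoff equal to the mean of all tested compounds plus 3 SD, cut at about 15% in these data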;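 also: 0% = PAD4 with RCA probe and DMSO and 100% = probe without PAD4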
Target sequence (Q9UM07 whole entry, looked up): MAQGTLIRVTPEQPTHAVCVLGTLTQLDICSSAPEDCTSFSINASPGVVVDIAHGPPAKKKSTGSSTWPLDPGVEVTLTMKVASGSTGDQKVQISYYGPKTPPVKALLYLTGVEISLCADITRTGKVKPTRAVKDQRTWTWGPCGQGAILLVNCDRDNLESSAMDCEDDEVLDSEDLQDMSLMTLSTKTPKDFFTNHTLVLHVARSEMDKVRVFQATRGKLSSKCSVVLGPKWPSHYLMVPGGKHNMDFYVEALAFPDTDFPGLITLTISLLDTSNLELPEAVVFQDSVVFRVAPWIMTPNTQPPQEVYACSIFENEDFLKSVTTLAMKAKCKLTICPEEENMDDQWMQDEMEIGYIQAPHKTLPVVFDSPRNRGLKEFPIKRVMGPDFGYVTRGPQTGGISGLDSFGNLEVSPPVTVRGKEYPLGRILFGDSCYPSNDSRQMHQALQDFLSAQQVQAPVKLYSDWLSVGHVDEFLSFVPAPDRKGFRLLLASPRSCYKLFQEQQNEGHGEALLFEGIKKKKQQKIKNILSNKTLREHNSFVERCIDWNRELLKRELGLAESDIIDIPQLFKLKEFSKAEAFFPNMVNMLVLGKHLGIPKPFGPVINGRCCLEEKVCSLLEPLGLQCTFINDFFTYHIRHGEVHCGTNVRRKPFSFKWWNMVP
Fam108B inh = Fam108B inhibition, counter-screen for RBBP9 inhibitors; recombinant Fam108B, FP-Rh probe fluorescence polarization; inhibition, % at 9.51 µM; 300,000 tested, 0.33% active; AID 1947;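 active = inhibition above the screen mean inhibition plus 3 SD, computed separately per campaign, cut at about 18% in these data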;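 also: inhibitors lower polarization as less probe binds the enzyme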
LYPLA2 counter = LYPLA2 (human) inhibition in PME1 counter-screen; inhibition, % at 5.9 µM; recombinant LYPLA2, FP-Rh probe fluorescence polarization; O95372; AID 2177; 320,000 tested, 0.38% active;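 active = inhibition above the screen-wide mean plus 3 SD, limit set per campaign, cut at about 26% in these data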;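 also: 0% = LYPLA2 with DMSO and 100% = wells lacking LYPLA2 enzyme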
LYPLA1 confirm = counter-screen for PME1 inhibitors: confirmation of human LYPLA1 inhibitors; 480 tested, 69% active; recombinant LYPLA1, FP-Rh probe fluorescence polarization; AID 2233; inhibition, % at 5.9 µM; shares compounds with LYPLA1 inh;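 active = mean inhibition across replicates above the hit cutoff set in the primary screen, cut at about 15% in these data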;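 also: loss of FP-Rh probe labeling of LYPLA1 seen as lower polarization; 0% = LYPLA1 with DMSO and 100% = wells lacking LYPLA1 enzyme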
LYPLA2 conf = LYPLA2 (human) inhibition, confirmation counter-screen. AID 2232. inhibition, % at 5.9 µM. 1,100 tested, 72% active. shares compounds with LYPLA2 counter. recombinant LYPLA2, FP-Rh probe fluorescence polarization;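 active = mean inhibition across replicates above the hit cutoff set in the primary screen, cut at about 26% in these data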;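 also: blocked labeling of the enzyme by serine hydrolase FP-Rh probe lowers polarization; 0% = enzyme with DMSO and 100% = wells lacking LYPLA2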
Active calls of the source: *; . = no result given. Hits are enriched below; roughly 1.8% of the tested compounds scored in any of these assays.

SMILES	LYPLA1 inh	PME-1 primary	GSTO1 counter	PAD4 inh	Fam108B inh	LYPLA2 counter	LYPLA1 confirm	LYPLA2 conf
Nc1nc(NS(=O)(=O)c2ccc(Cl)cc2)nn1-c1ccccc1	1	-5	-8	-4	-6	-3	.	.
COc1cc(S(=O)(=O)Nc2cccnc2)ccc1Cl	2	2	-3	-5	-2	-10	.	.
COc1ccccc1-n1cc(C(=O)NCC(=O)N2CCN(Cc3ccccc3)CC2)c2ccccc2c1=O	16*	2	5	-2	-5	84*	22*	81*
COc1ccc(C(=O)NC(=S)Nc2ccc(N3CCOCC3)c(Cl)c2)cc1[N+](=O)[O-]	50*	1	1	0	-6	60*	54*	61*
NC(=O)c1cc(S(=O)(=O)NCc2cccc(Br)c2)cs1	15*	1	21	2	2	2	-5	.
Nc1nnc(SCC(=O)c2ccc([N+](=O)[O-])cc2)s1	-2	4	19	2	5	29*	.	14
CCOc1cc(CN2CCCC(C(=O)c3cccc(C(F)(F)F)c3)C2)ccc1O (stereo unspecified)	35*	0	5	-1	-2	-1	42*	.
COc1ccc(NC(=O)N(C)C[C@H]2Oc3ccc(NC(=O)Cc4ccccc4)cc3CC(=O)N([C@H](C)CO)C[C@H]2C)cc1	.	.	.	3	.	.	.	.
O=S(=O)(Nc1nc2ccccc2nc1NCc1ccco1)c1ccc(Cl)cc1	-2	8	1	-2	3	0	.	.
COc1ccc(C(=O)O/N=C2\CCCc3nonc32)cc1	1	8	2	4	2	42*	.	61*
CCOc1ccc(NC(=O)CN2C(=O)COc3ccc(Cl)cc32)cc1	0	2	5	-1	-1	-2	.	.
Nc1nc2c(ncn2CCC(CO)CO)c(=O)[nH]1	-1	-2	7	-6	-6	3	.	.
CCCCC/C=N/NC(=O)c1[nH]c2ccc([N+](=O)[O-])cc2c1C	15*	-19	0	-2	-3	0	40*	.
Cc1cc2oc(=O)cc(CN3CCN(C/C=C/c4ccccc4)CC3)c2cc1O	20*	6	-5	2	0	17	18*	.
Cc1cccn2c(=O)c(/C=C(\C#N)C(=O)NCc3ccco3)c(N3CCOCC3)nc12	0	0	5	3	0	-3	.	.
O=C(/C=C/c1ccc([N+](=O)[O-])s1)N1CCCC1	0	1	22	-4	1	8	.	.
CCN(CC(=O)Nc1c(F)cccc1F)C(=O)CCNC(=O)c1ccccc1OC	-2	2	3	3	3	1	.	.
COc1cc(OC)cc(-c2nnc(SCC(=O)N(C(C)C)C(C)C)o2)c1	4	0	-1	0	1	-5	.	.
COCCCn1c(SCC(=O)N2CCCC(C)C2)nnc1-c1ccco1 (stereo unspecified)	0	-3	-2	13	4	1	.	.
N#Cc1c(N)nc(SCc2ccncc2)c(C#N)c1-c1cccs1	39*	15	-70	0	-2	42*	41*	43*
CC(=O)c1sc(NC(=O)C2CCN(C(=O)c3ccccc3C)CC2)nc1-c1ccccc1	25*	10	-6	0	1	27*	32*	14
Cc1cccc(C(=O)OCC(=O)NCCN2C(=O)CSC2=O)c1[N+](=O)[O-]	.	.	.	-1	.	.	.	.
O=C(O)c1ccc2c(c1)C(=O)N(CCCCCCCN1C(=O)c3ccc(C(=O)O)cc3C1=O)C2=O	69*	-4	2	-4	-2	47*	73*	48*
COC(=O)c1c(NC(=O)c2cccnc2)sc(C(=O)N(C)C)c1C	5	2	5	2	1	-2	.	.
COCC(=O)Nc1c(C(=O)Nc2ccc3c(c2)OCO3)oc2ccccc12	-3	-3	2	3	6	-3	.	.
SMILES	LYPLA1 inh	PME-1 primary	GSTO1 counter	PAD4 inh	Fam108B inh	LYPLA2 counter	LYPLA1 confirm	LYPLA2 conf
C(=N\n1cnnc1)/c1ccc(OCc2cccc3ccccc23)cc1	16*	-6	-2	-2	-4	52*	20*	39*
O=[N+]([O-])c1cccc(/C=N/N2CCN(Cc3ccc(Cl)cc3)CC2)c1	29*	7	-2	1	0	41*	37*	53*
c1ccc(CN2CCN(CCCNc3ccc4nnc(-c5ccccc5)n4n3)CC2)cc1	36*	3	2	5	-2	38*	38*	29*
O=C(O)c1c[nH]c2ccc(F)cc2c1=O	0	-6	3	-1	-1	0	.	.
CCOCc1cnc(C)nc1NCC(=O)c1c(C)[nH]c2cc(C)ccc12	1	2	12	2	1	3	.	.
Cc1c(Br)c([N+](=O)[O-])nn1CC(=O)Nc1ccc(Cc2ccncc2)cc1	23*	0	-10	2	0	59*	35*	67*
O=C(NCc1cccnc1)NC1(C(F)(F)F)Oc2ccc(Cl)cc2O1 (stereo unspecified)	0	5	27	-6	-1	-4	.	.
CCC(C)(C)c1nnc(NC(=O)c2cccc([N+](=O)[O-])c2)s1	-3	-1	-10	0	0	-6	.	.
Clc1cccc(N2CCN(CCNc3nc4ccccc4n4cnnc34)CC2)c1	17*	5	2	-1	0	67*	32*	62*
O=C(Nc1ccc(Oc2cccnc2)cc1)C1CCN(Cc2cc(Cl)ccc2O)CC1	21*	-3	0	-1	-1	25	18*	.
COc1ccc(CC(C)N2CCN(c3cccc(C(F)(F)F)c3)CC2)cc1OC (stereo unspecified)	25*	0	9	-1	4	31*	32*	35*
O=C1C(=O)N(CCc2c[nH]c3ccccc23)C(c2cccnc2)/C1=C(/O)c1ccccc1 (stereo unspecified)	2	-4	-4	-2	1	8	.	.
COc1ccc(-n2nc(C(=O)NCC(=O)N3CCN(Cc4ccc5c(c4)OCO5)CC3)c3ccccc3c2=O)cc1OC	50*	-17	13	2	1	74*	63*	82*
COCCn1c(SCCCC(=O)c2ccc(Br)cc2)nnc1-c1ccncc1	1	-4	7	-4	-1	-5	.	.
COc1cc(/C=N\NC(=O)c2ccc(Cn3cc(Br)c([N+](=O)[O-])n3)o2)cc(OC)c1O	16*	7	-1	2	13	-2	10	.

Source: PubChem (The Scripps Research Institute Molecular Screening Center)
